Assay outcomes deposited in PubChem BioAssay by National Center for Advancing Translational Sciences (NCATS).
Compounds with a hit are over-represented: about 2.4% of the library has one in this group of screens.
Pol kappa inh = qHTS for Inhibitors of Polymerase Kappa | DNA polymerase kappa (Homo sapiens), Q9UBT6 | purified Pol kappa, fluorescent DNA synthesis assay, 10 min | Potency, µM (highest dose often 107 µM), hits mostly inhibitors | actives 0.53% (n = 400,000) | AID 588579, 2011
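50 nM final substrate added after 15 min RT preincubation of 10 nM Pol kappa with compound; fluorescence read at 0 and 10 min.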
WRN inhibitor = qHTS for Inhibitors of WRN Helicase. Bifunctional 3'-5' exonuclease/ATP-dependent helicase WRN (Homo sapiens), Q14191. actives 0.46% (n = 360,000). Potency, µM (titrated, usually from 114 µM), hits mostly inhibitors. AID 651768, 2012. WRN helicase unwinding, fluorescent forked duplex, kinetic; also: nearly all actives have a fitted effect of over 55% in size
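Primary qHTS, 1536-well format. 20 nM WRN + compound, 15 min RT; start with 100 nM forked fluorophore/quencher duplex, 2 mM ATP (final); kinetic read ex 525/em 598 nm.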
POLB inh = qHTS Assay for Inhibitors of DNA Polymerase Beta. P06746. Pol beta primer extension/strand displacement, fluorescence kinetic. Potency, µM (doses to about 114 µM), most hits filed as inhibitors. actives 1.3% (n = 340,000). AID 485314, 2010
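Pol beta (10 nM) and compounds were preincubated 15 min at room temperature, then 50 nM substrate (final) started primer extension/strand displacement. Reads were taken at 0 and 10 min; concentration-response data were fitted to a four-parameter Hill equation.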
Pol eta inh = qHTS for Inhibitors of Polymerase Eta; DNA polymerase eta (Homo sapiens), Q9Y253; recombinant Pol eta, fluorescent DNA replication assay; Potency, µM (doses to about 114 µM), usual class: inhibitors; actives 1.2% (n = 390,000)
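Pol eta (10 nM) was preincubated with compounds for 15 min at room temperature, after which fluorescent replication substrate (50 nM final) was added to start the reaction. Fluorescence was read kinetically at 0 and 10 min.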
POLI inh = qHTS for Inhibitors of Polymerase Iota. DNA polymerase iota (Homo sapiens), Q9UNA4. Pol iota fluorescent replication assay, 10 min. Potency, µM (doses to about 115 µM), actives largely listed as inhibitors. actives 1% (n = 390,000)
Target sequence (Q9UNA4 whole entry, looked up): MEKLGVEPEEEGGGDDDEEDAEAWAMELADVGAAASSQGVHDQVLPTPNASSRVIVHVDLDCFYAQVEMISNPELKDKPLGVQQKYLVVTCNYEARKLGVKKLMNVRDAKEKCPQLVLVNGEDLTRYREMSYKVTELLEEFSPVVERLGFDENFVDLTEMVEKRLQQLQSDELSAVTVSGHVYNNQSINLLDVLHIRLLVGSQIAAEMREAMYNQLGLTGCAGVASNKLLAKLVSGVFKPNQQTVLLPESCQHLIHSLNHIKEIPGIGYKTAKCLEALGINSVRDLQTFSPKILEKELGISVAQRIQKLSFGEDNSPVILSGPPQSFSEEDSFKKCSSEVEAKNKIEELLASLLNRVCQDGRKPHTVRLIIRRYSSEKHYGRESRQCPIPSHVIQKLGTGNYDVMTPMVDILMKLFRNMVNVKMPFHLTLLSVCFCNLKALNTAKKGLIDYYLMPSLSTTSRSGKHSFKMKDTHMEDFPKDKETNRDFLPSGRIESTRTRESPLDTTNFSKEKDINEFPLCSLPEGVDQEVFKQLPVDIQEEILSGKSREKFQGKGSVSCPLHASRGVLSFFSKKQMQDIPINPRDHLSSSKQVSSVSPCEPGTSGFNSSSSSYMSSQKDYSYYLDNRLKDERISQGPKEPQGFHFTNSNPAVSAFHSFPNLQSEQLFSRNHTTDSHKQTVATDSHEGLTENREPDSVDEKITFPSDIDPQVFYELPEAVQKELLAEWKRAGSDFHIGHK
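Pol iota at 10 nM preincubated 15 min with compounds at room temperature; reaction started with fluorescent substrate, 50 nM final. Fluorescence read kinetically at 0 and 10 min; buffer-only wells as negative control.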
FEN1 inh = qHTS Assay for the Inhibitors of Human Flap endonuclease 1 (FEN1). actives 0.35% (n = 390,000). P39748. Potency, µM (series often up to 114 µM), actives largely listed as inhibitors. Recombinant FEN1 flap cleavage, fluorescence, 15 min; also: nearly all actives have a fitted effect of over 65% in size
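Reaction started by adding substrate (50 nM final) to 10 nM enzyme after 15 min room-temperature compound preincubation. Reads at 0 and 15 min, with data normalized and fitted to a four-parameter Hill equation.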
Large screens that a line does not name were inactive; ! = not confirmed by another sample. Calls follow the shape of the dose curve; as a rule, active = well fitted curve in the direction sought with a large enough effect; inconclusive = small, poorly fitted or top-dose-only effect, or another doubt; inactive = no such curve, though single readings can be large; an effect the other way counts as inactive or inconclusive.

Cc1ccc(/C=C/c2nc3ccccc3n2S(=O)(=O)c2cccc(Cl)c2)cc1	none (no result: WRN inhibitor)
CC(=O)c1ccc(NC(=O)c2ccc(NC(=O)c3ccco3)cc2)cc1	FEN1 inh inconclusive
COc1cc(/C=C2\C(=N)N3N=C(C)SC3=NC2=O)cc(Cl)c1OCCOc1ccc(NC(C)=O)cc1	Pol eta inh 89µM, POLI inh inconclusive
Cc1ccc(O)c(NC(=O)c2cc3nc4c(c(C(F)(F)F)n3n2)CCc2ccccc2-4)c1	none
N#CC(C#N)=C1C=C2C=C(N3CCCCC3)CCC2CC1 (centres undefined)	WRN inhibitor inconclusive, POLB inh 50µM, Pol eta inh 79µM, POLI inh inconclusive, FEN1 inh inconclusive
O=C(Nc1cc(C(=O)Nc2ccc(S(=O)(=O)O)cc2S(=O)(=O)O)cc(C(=O)Nc2ccc(S(=O)(=O)O)cc2S(=O)(=O)O)c1)Nc1cc(C(=O)Nc2ccc(S(=O)(=O)O)cc2S(=O)(=O)O)cc(C(=O)Nc2ccc(S(=O)(=O)O)cc2S(=O)(=O)O)c1	Pol kappa inh 0.18µM!, POLB inh 0.22µM, Pol eta inh 0.1µM, POLI inh 1.3µM (no result: WRN inhibitor)
CCOC(=O)Cc1cc(=O)n2[nH]c(C(C)(C)C)cc2n1	none
CC1CCN(S(=O)(=O)c2ccc(NC(=O)CCNC(=O)c3ccc(Cl)cc3)cc2)CC1	none (no result: POLB inh)
CCOc1ccc(Cl)cc1-c1cc(C(=O)Nc2cc(OC)ccc2OC)[nH]n1	none (no result: Pol kappa inh, POLB inh, Pol eta inh, POLI inh, FEN1 inh)
Cn1c(-c2ccc(N)cc2)nc2ccccc21	none
CCOc1ccc2nc(SCC(=O)Nc3ccc(S(=O)(=O)N4CCCC4)cc3)c(C)cc2c1	POLI inh inconclusive, FEN1 inh 40µM
CCc1ccc(NC(=O)C(C)Sc2nc(-c3ccco3)c(C#N)c(=O)[nH]2)cc1 (centres undefined)	WRN inhibitor inconclusive, Pol eta inh 18µM, POLI inh inconclusive
Cc1cc(-c2c(C)[nH]n(-c3ccc(Cl)cc3)c2=O)n(-c2ccc(Cl)cc2)n1	none
CCOC(=O)c1nn(-c2ccc(OCC)cc2)c(C)c1C(C)=O	Pol eta inh 89µM
Cc1ccc(S(=O)(=O)c2nc(-c3ccco3)oc2SCC(=O)c2ccc(Cl)cc2)cc1	POLI inh inconclusive (no result: WRN inhibitor)
CCOC(=O)c1ccc(N2C(=O)c3n[nH]c(C)c3C2c2ccccc2)cc1 (centres undefined)	none
CC(NS(=O)(=O)c1ccc(Cl)cc1)C(=O)NCc1ccco1 (centres undefined)	POLB inh inconclusive, POLI inh 71µM
O=C(Nc1ccc(C(=O)O)cc1)/C(=C\c1ccco1)NC(=O)c1ccccc1	POLB inh inconclusive
O=C(NNS(=O)(=O)c1cccc(Cl)c1)c1cc(-c2ccc(F)cc2)nc2ccccc12	POLB inh 50µM, Pol eta inh inconclusive, POLI inh inconclusive
COc1ccc(C(=O)COC(=O)CCNS(=O)(=O)c2ccccc2)c(OC)c1	Pol eta inh inconclusive, POLI inh 50µM (no result: POLB inh)
O=C(CN1C(=O)S/C(=C\c2ccccc2)C1=O)NC1CCS(=O)(=O)C1 (centres undefined)	none
Cc1cccc(C)c1OCc1cn(CC(=O)c2ccc(O)cc2)nn1	POLI inh 7.9µM (no result: POLB inh)
CCn1c(CSc2nc3ccccc3s2)nnc1SCC(=O)c1ccc(Cl)cc1	WRN inhibitor 79µM
O=C(Nc1nc2c(F)cc(F)cc2s1)C1CC(=O)N(Cc2ccco2)C1 (centres undefined)	Pol kappa inh inconclusive, POLB inh 28µM, Pol eta inh 50µM, POLI inh 28µM
CCOC(=O)C1CCCN(C(=O)c2ccc(CS(=O)(=O)c3ccc(C)cc3)o2)C1 (centres undefined)	POLB inh inconclusive, Pol eta inh 18µM, POLI inh 32µM
C=C1C(=O)O[C@@H]2C[C@@H](C)[C@@H]3C=CC(=O)[C@@]3(C)[C@@H](OC(C)=O)[C@H]12	Pol eta inh 45µM, POLI inh inconclusive
COc1ccc(N(Cc2cc3cccc(C)c3[nH]c2=O)S(=O)(=O)c2ccc(OC)cc2)cc1	none
CCCN(CCC)CCNC(=O)c1cc2c(-c3ccccc3F)nn(C)c2s1	none
Cc1[nH]n(C(N)=S)c(=O)c1N=Nc1ccc([N+](=O)[O-])cc1Cl	POLI inh 40µM
Cc1ccc(NC(=O)Cn2nnc3sc(-c4ccccc4)cc3c2=O)cc1Cl	none (no result: WRN inhibitor, Pol eta inh)
COc1ccc(CCC(C)N2CCC(Oc3ccc(C(=O)N4CCCC4)cc3)CC2)cc1 (centres undefined)	POLI inh 89µM
CC(=O)c1sc2nsc(SCCN3CCCC3)c2c1N	WRN inhibitor inconclusive, POLI inh 18µM
CC(C)C(=O)Nc1cccc(-c2nc3ccccc3o2)c1	POLB inh inconclusive
O=C(c1ccc2nc(-c3ccco3)c(-c3ccco3)nc2c1)N1CCN(c2ccccc2)CC1	POLB inh 11µM, POLI inh inconclusive
Cc1ccc(NC(=O)NNC(=O)c2cc3ccccc3cc2O)cc1C	POLB inh inconclusive, POLI inh inconclusive
Cc1c(Br)c(O)c(Br)c2sc(=O)oc12	Pol kappa inh inconclusive, POLB inh 20µM, Pol eta inh inconclusive, POLI inh 6.3µM, FEN1 inh inconclusive
Cc1cccc(NC(=O)Cn2cc(C(=O)c3ccco3)c3ccccc32)c1C	POLB inh inconclusive, Pol eta inh 79µM, POLI inh inconclusive (no result: WRN inhibitor)
COc1ccc(S(=O)(=O)NC(CCSC)C(=O)NC2CCCCC2)cc1 (centres undefined)	none
CCCC(=O)Nc1ccc(C(=O)NNC(=O)COc2ccc(Br)c(C)c2)cc1	POLB inh 50µM, Pol eta inh inconclusive
COc1ccc(CCNC(=O)CCCCn2c(=O)c3ccccc3n(Cc3cc(C)ccc3C)c2=O)cc1OC	POLI inh 79µM (no result: WRN inhibitor)
Cc1ccc(NC(=O)CN2C(=O)CCc3ccccc32)cc1C	POLB inh 22µM, POLI inh inconclusive (no result: WRN inhibitor)
CCN(CC)S(=O)(=O)c1ccc(N=Nc2c(C)[nH]n(C(N)=S)c2=O)cc1	POLB inh 40µM
O=C1c2cccc(O)c2C(=O)c2c(O)cccc21	none (no result: WRN inhibitor, Pol eta inh, POLI inh, FEN1 inh)
Cc1ccc(OCCNCc2ccccc2)c(C)c1	none
O=C(NO)c1ccccc1O	none
CC(C)CN(C(=O)CC1CCCC1)c1c(N)n(Cc2ccccc2)c(=O)[nH]c1=O	none (no result: POLB inh)
CC(=O)Nc1ccc(S(=O)(=O)N(C)c2ccc(OCC(=O)OCC(=O)Nc3ccc(OC(F)F)cc3)cc2)cc1	Pol kappa inh inconclusive, POLI inh inconclusive
O=C(O)c1cccc(N(CCO)CCO)c1	none
Cc1c(C(=O)N/N=C/c2ccc(-c3ccccc3[N+](=O)[O-])o2)sc(N)c1C#N	WRN inhibitor inconclusive, Pol eta inh 14µM, POLI inh 56µM
